Rows were chosen to be rich in hits. Some 13% of all compounds tested hit in one or more screens of this group.
HADH2 inhib – inhibitors of human HADH2 dehydrogenase. Q99714. recombinant HADH2, NADH fluorescence, beta-hydroxybutyryl-CoA. Potency, µM (doses to about 57.1 µM), hits mostly inhibitors. 73,000 tested, 3.4% active. AID 886; also: nearly all actives have a fitted effect of over 60% in size
Target sequence (Q99714 whole entry, looked up, one chain of several): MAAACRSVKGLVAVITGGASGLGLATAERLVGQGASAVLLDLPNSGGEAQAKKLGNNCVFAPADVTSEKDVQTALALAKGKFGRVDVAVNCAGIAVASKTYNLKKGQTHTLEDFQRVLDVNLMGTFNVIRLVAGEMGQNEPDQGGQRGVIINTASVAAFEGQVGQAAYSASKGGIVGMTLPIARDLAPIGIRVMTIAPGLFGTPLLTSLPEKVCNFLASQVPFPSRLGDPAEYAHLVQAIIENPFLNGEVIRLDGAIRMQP
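E. coli-expressed His-tagged HADH2 tested at 20 nM in alkaline Tris buffer (pH 9.0); oxidation of 90 uM beta-hydroxybutyryl-CoA with 1 mM NAD+ tracked fluorimetrically for 4 min.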
4-MU autofl – compounds fluorescent in 4-MU spectral region. max dye-equivalent concentration, M. 59,000 tested, 11% active. compound autofluorescence, 340/450 nm, 4-MU equivalents; hits give high values; in the data active = max dye-equivalent concentration above about 10 nM; inconclusive = mostly about 1.1 nM to 9.6 nM
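Compounds in 100 mM Tris, pH 8.0, incubated 15 min at room temperature, then fluorescence read at 340 nm excitation/450 nm emission. Signal converted to 4-MU dye-equivalent concentration using an on-plate six-point 4-MU standard curve.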
A350 autofl – A350 region autofluorescence; Compound autofluorescence, 340/450 nm, Alexa 350 dye-equivalents; hits give high values; max dye-equivalent concentration, M; 59,000 tested, 11% active; in the data active = max dye-equivalent concentration above about 10 nM; inconclusive = mostly about 1.1 nM to 9.6 nM
AID923 – qHTS Assay for Allosteric/Competitive Inhibitors of Caspase-1: Spectroscopic Profiling in AFC Spectral Region. compound fluorescence, AFC spectral region (405/520 nm). Potency, µM (titrated, usually from 57.5 µM), usual class: activators. 75,000 tested, 1.1% active
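Baseline compound fluorescence (AFC region, 405 nm ex/520 nm em) taken from the intercept of kinetic reads with 50 nM caspase-1 and 5 uM Ac-WEHD-AFC; normalized to an on-plate AFC standard curve; compounds titrated up to 57 uM.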
HSD17B inh – HSD17B dehydrogenase inhibition | 75,000 tested, 7.6% active | Potency, µM (series often up to 57.1 µM), usual class: inhibitors | Q99714 | AID 893 | recombinant HSD17B10, NADH fluorescence kinetic;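 also: the protocol describes HADH2 (HSD17B10) and not the HSD17B4 of the title; nearly all actives have a fitted effect of over 70% in size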
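Activity followed as NADH fluorescence increase (ex 360, em 450 nm) every 30 seconds for 4 min, using final 90 uM beta-hydroxybutyryl CoA and 1 mM NAD+. Recombinant His-tagged enzyme, 20 nM, pH 9.0 Tris buffer, 15 min compound preincubation.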
Hits are given with their value; i = inactive; ? = inconclusive; nt = not tested or not shown; [ ] = remark or other dose. Unless noted, calls follow the shape of the dose curve; as a rule, active = well fitted curve in the direction sought with a large enough effect; inconclusive = small, poorly fitted or top-dose-only effect, or another doubt; inactive = no such curve, though single readings can be large; an effect the other way counts as inactive or inconclusive.

SMILES	HADH2 inhib	4-MU autofl	A350 autofl	AID923	HSD17B inh
Cc1ccc2cc3cc(C(=O)NCCN4CCOCC4)oc3nc2c1	32µM	4.4e-08M	4.1e-08M	i	25µM
Cn1c(SCc2ccc(Br)cc2)nnc1-c1ccncc1	i	i	i	i	i
Cn1c(N)nc2c(nc(OCc3ccccc3)n2[C@@H]2O[C@H](CO)[C@@H](O)[C@@H]2O)c1=O	i[11.4 µM]	i	i	i[11.5 µM]	i[11.4 µM]
COCc1cc(=O)n2[nH]c(-c3cccc(Br)c3)cc2n1	i	nt	nt	i	i
O=C(CSc1nc(-c2ccco2)cc(C(F)(F)F)n1)N1CCN(Cc2ccccc2)CC1	i	nt	nt	i	i
CN(C(=O)c1cccs1)c1ccccc1C(=O)O	?	nt	nt	i	25.1µM
Cc1cc(C(=O)COc2ccc3ccc(=O)oc3c2)c(C)n1Cc1cccs1	i	2.85e-07M	3.9e-07M	i	i
FC(F)(F)c1ccccc1-c1nc(NCc2cccs2)c2ccccc2n1	i	i	i	i	i
CC1=C(C(=O)Nc2ccccc2C)C(c2cccnc2)n2nc(CCCO)nc2N1 (stereo not drawn)	i	i	i	i	i
COC(=O)CSC1=C(C#N)C(c2ccc(C)cc2)C2=C(CCCC2=O)N1 (stereo not drawn)	i	8.9e-08M	1.2e-07M	i	i
CCOC(=O)c1sc(-c2ccccc2)cc1NC(=O)CSc1nnnn1C	?	1.3e-08M	1.11e-08M	i	?
COc1ccc(C(=O)c2ccccc2)c(O)c1O	nt	nt	nt	i	?
O=C(CSc1nc2c(c(=O)n1-c1ccc(Br)cc1)SCC2)NCc1ccco1	i	4.1e-08M	4.2e-08M	i	i
CSC1=C(C#N)C(c2ccc(Cl)cc2)C2=C(CC(C)(C)CC2=O)N1 (stereo not drawn)	?	nt	nt	i	?
COc1ccc(NC(=O)c2c(C)cc(=O)oc2C)c(OC)c1	nt	1.1e-07M	1.3e-07M	nt	nt
COC1(OC)N=C(N)C2(C#N)C(c3cccc(Oc4ccccc4)c3)C12C#N (stereo not drawn)	i	6.93e-08M	6.7e-08M	i	i
Cc1cc(C)cc(Nc2ncc3c(n2)CCCC3=O)c1	i	i	?	i	i
CCOC(=O)N1CCN(c2nc(-c3ccco3)cc(C(F)(F)F)n2)CC1	i	?	?	i	?
CC1Cc2cc(/C(O)=C3/C(=O)C(=O)N(Cc4ccco4)C3c3cccs3)ccc2O1 (stereo not drawn)	i	i	i	i	20µM
C=C(C)C(O)/C=C/CCCCCCC (stereo not drawn)	i[11.4 µM]	nt	nt	i[11.5 µM]	i[11.4 µM]
CCN1C(=O)[C@H]2[C@H]3[C@H](O)[C@H](O)C/C(=N/OC[C@@H](O)[C@H]4O[C@H]5OC(C)(C)O[C@H]5[C@@H]4O)[C@@H]3CC[C@@H]2C1=O	i[11.4 µM]	nt	nt	i[11.5 µM]	i[11.4 µM]
O=C(Oc1ccc(Cl)c2cccnc12)N1CCCCC1	i	i	i	i	?
CCOc1ccc2cc(C#N)c(SCC(=O)N3CCOCC3)nc2c1	?	1.6e-07M	1.4e-07M	i	25µM
Cc1ccc(Cn2nnc3c(=O)n(CC(=O)NCc4ccc5c(c4)OCO5)cnc32)cc1	i	i	i	i	i
COCc1cc(=O)n2[nH]c(C)cc2n1	25.1µM	i	i	i	25.1µM
SMILES	HADH2 inhib	4-MU autofl	A350 autofl	AID923	HSD17B inh
O=C(NCCc1ccccc1)C1CCCN1C(=O)Nc1ccc(F)cc1 (stereo not drawn)	i	1.66e-08M	1.87e-08M	i	i
Cn1c(SCC(=O)NCc2ccco2)nnc1-c1cccs1	i	1.19e-07M	1.19e-07M	i	i
O=C(CSc1nc(-c2cccs2)cc(C(F)(F)F)n1)NCc1ccco1	i	i	i	i	i
CCOC(=O)Cn1c(-c2ccccn2)nc2ccccc21	?	nt	nt	i	31.6µM
C[C@H]1C[C@H]2[C@H]3CCC4=CC(=O)C=C[C@@]4(C)[C@]3(F)[C@H](O)C[C@]2(C)[C@@]1(O)C(=O)COP(=O)(O)O	i[11.4 µM]	i	i	i[11.5 µM]	i[11.4 µM]
Cc1cc(-c2ccccc2)nc(N2CCN(c3ccccn3)CC2)n1	i	5.2e-08M	7.2e-08M	i	i
O=c1/c(=C\c2cccnc2)sc2nc3ccccc3n12	i	i	i	i	i
O=C(Oc1ccc(Cl)c2cccnc12)N1CCOCC1	32µM	i	i	i	25µM
CCCc1cc(=O)n2[nH]c(-c3ccccc3)cc2n1	i	i	i	i	31.6µM
COc1ccc(-c2cc(C(F)(F)F)nc(SCC(=O)NCc3ccco3)n2)cc1OC	i	1.05e-07M	1.16e-07M	i	31.6µM
CN1CCN(c2nc(C(N)=O)cc(-c3ccccc3)n2)CC1	nt	4.7e-08M	5.4e-08M	nt	nt
C[C@H](C(=O)c1ccncc1)c1ccccn1	i[11.4 µM]	i	i	i[11.5 µM]	i[11.4 µM]
CC(=O)N1CC=CC1(CC(C)C)C(=O)NCc1ccccn1 (stereo not drawn)	i	nt	nt	i	i
O=c1[nH]c2c(cc1CNCCN1CCOCC1)c(-c1cccc(F)c1)nn2-c1ccccc1	i	?	1.05e-08M	i	25.1µM
COc1ccc(OC)c(CCNC(=O)Cn2sc3nc(C)cc(C)c3c2=O)c1	0.251µM	nt	nt	i	6.31µM
Cc1cc(-c2ccccc2)nc(N2CCC(C(=O)NC(C)C)CC2)n1	i	3.6e-08M	4.6e-08M	i	i
CC(C)[C@@H]1OC(=O)C=CC=CC=CC=CC=CC[C@@H](O)[C@H](C)[C@@H](O)C[C@H](O)C[C@H](O)C[C@H](O)C[C@H](O)C[C@H](O)C[C@H](O)C=C[C@@H]1C	i[11.4 µM]	i	i	nt	nt
CCOc1ccc(-c2nc(CSCC(=O)NCCN3CCOCC3)c(C)o2)cc1	i	i	i	i	25.1µM
c1ccc(-c2nc3nc4ccccc4nc3n2Cc2ccco2)cc1	i	1.1e-07M	1.7e-07M	i	?
O=C(O)c1ccccc1C(=O)c1cccs1	i	i	?	i	i
CCc1cc(=O)oc2cc3oc(C)c(C)c3cc12	i	1.86e-08M	1.98e-08M	i	i
COC(=O)C1=C(C)NC(C)=C(C(=O)OCCN(C)Cc2ccccc2)[C@@H]1c1cccc([N+](=O)[O-])c1	i	i	i	i	i
COCc1cc(=O)n2[nH]c(-c3ccccc3)cc2n1	31.6µM	nt	nt	i	31.6µM
N#CC1=C(N)SC2(CCCCC2)SC1c1ccccc1 (stereo not drawn)	12.6µM	i	i	i	20µM
COc1cccc(C2CC(c3ccccc3)Nc3ncnn32)c1 (stereo not drawn)	?	1.18e-08M	1.69e-08M	i	i
SMILES	HADH2 inhib	4-MU autofl	A350 autofl	AID923	HSD17B inh
O=C(c1cccc(F)c1)N1CCC2(CCCN(c3ccc(-c4ccccc4)cc3)C2)CC1	i	i	i	i	i
O=c1c2ccccc2nc(SCc2cccc(F)c2)n1Cc1ccco1	i	i	i	i	i
O=C(CSc1nnc(-c2cccs2)o1)N1CCOCC1	i	i	i	i	i
CCCc1cc(=O)n2[nH]c(-c3ccc(C)cc3)cc2n1	?	i	i	i	20µM
CSc1nc(C2CC2)cc(-c2cccs2)c1C#N	i	?	?	i	31.6µM
O=c1c2nnn(Cc3ccccc3)c2ncn1-c1ccccc1	i	i	i	i	i
Cn1c(SCC(=O)NCc2ccc3c(c2)OCO3)nnc1-c1cccs1	i	i	?	i	i
N#CC12CCCCC1CC1CCCCC1(C#N)N2Cc1ccccn1 (stereo not drawn)	nt	3.2e-06M	3.6e-06M	nt	nt
